Results on nine compounds are retold here after PubChem BioAssay (NCI).

What all share (assay): NCI-60 one-dose screen, 48 h (100 = growth as untreated, 0 = no growth, -100 = all killed)
The subject of one assay is SR leukemia. As to conditions: 10 µM unless noted.
Another assay concerns RPMI-8226 leukemia. Particulars: 10 µM unless noted.
A further assay deals with OVCAR-5 ovarian. Particulars: 10 µM unless noted.
The test system of another assay is OVCAR-4 ovarian. Particulars: 10 µM unless noted.
The test system of a further assay is SK-OV-3 ovarian. Particulars: 10 µM unless noted.
A further assay concerns IGROV1 ovarian. As to conditions: 10 µM unless noted.
The test system of the next assay is OVCAR-3 ovarian. Particulars: 10 µM unless noted.
In another assay the test system is HS 578T breast. As to conditions: 10 µM.
In the next assay the test system is NCI/ADR-RES ovarian. Particulars: 10 µM unless noted.
The test system of another assay is T-47D breast. Particulars: 10 µM unless noted.
The test system of the next assay is BT-549 breast. As to conditions: 10 µM unless noted.
The test system of the next assay is MDA-MB-435 melanoma. As to conditions: 10 µM unless noted.
The test system of a further assay is SW-620 colon. Particulars: 10 µM unless noted.
The test system of another assay is MCF7 breast. Particulars: 10 µM unless noted.
In another assay the test system is KM12 colon. Particulars: 10 µM unless noted.
The test system of another assay is OVCAR-8 ovarian. As to conditions: 10 µM unless noted.
The next assay concerns HCT-116 colon. As to conditions: 10 µM unless noted.
For another assay, the system named is HCC-2998 colon. As to conditions: 10 µM unless noted.

About 83,000 compounds went through this panel and 20% of them were active in at least one assay; those are over-represented in the sample as a whole.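 A percent growth of 40 corresponds to 60% growth inhibition; 0 means no net growth; -100 means all cells died. Active threshold: below 10.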 A number with no mark means an inactive call. The source made the active and inactive calls.

Consider `O=C1Cc2c([nH]c3ccc([N+](=O)[O-])cc23)-c2ccccc2N1`, for which the growth with SR leukemia was -8.53% (active); with RPMI-8226 leukemia, -22.1% (active); in the assay on OVCAR-5 ovarian it was 12.3%; in the assay on OVCAR-4 ovarian, 16.7%; with SK-OV-3 ovarian, 28.2%; in the assay on IGROV1 ovarian it was -41.8% (active). The growth is -14.4% (active) in the assay on OVCAR-3 ovarian; 25.6% in the assay on HS 578T breast; 14.5% with NCI/ADR-RES ovarian; 22.1% with T-47D breast; 5.54% (active) with BT-549 breast; 16.2% in the assay with MDA-MB-435 melanoma. Also, the results for the growth in the assay with SW-620 colon, with MCF7 breast and in the assay on KM12 colon were -3.84% (active), 8.43% (active) and 4.23% (active), respectively.
For `Cc1cc(C)c2c(n1)sc1c(Nc3ccc(OCc4ccccc4)cc3)ncnc12`, the growth in the assay with SR leukemia is 95.5%; in the assay with RPMI-8226 leukemia, 95.1%; with OVCAR-8 ovarian it was 104%; in the assay with OVCAR-4 ovarian it was 107%; in the assay on SK-OV-3 ovarian it was 106%; in the assay on IGROV1 ovarian it was 97.5%. Further, the growth in the assay on OVCAR-3 ovarian was 100%; with HS 578T breast it was 108%; in the assay on NCI/ADR-RES ovarian it was 100%; in the assay on T-47D breast it was 95.7%; in the assay with BT-549 breast, 102%; in the assay with MDA-MB-435 melanoma, 107%. Further, the growth in the assay with SW-620 colon was 101%; with HCT-116 colon, 103%; in the assay with HCC-2998 colon, 96.1%; with KM12 colon it was 94.2%.
As to `COc1ccc(NC(=O)/C=C/c2ccc(Cl)c(Cl)c2)cn1`, the growth is 95.2% with SR leukemia; 61.1% with OVCAR-8 ovarian; 84.6% with OVCAR-5 ovarian; 20.5% with OVCAR-4 ovarian; 101% in the assay on SK-OV-3 ovarian; 67.8% with IGROV1 ovarian. In addition, the growth was 96.6% in the assay with OVCAR-3 ovarian; 92.6% in the assay with HS 578T breast; 1.03% (active) in the assay with NCI/ADR-RES ovarian; 71% in the assay with T-47D breast; 67.1% in the assay on BT-549 breast; 91.1% in the assay with MDA-MB-435 melanoma. In addition, the growth in the assay with SW-620 colon is 104%; with MCF7 breast it was 71.7%; with HCT-116 colon it was 84.8%; in the assay with HCC-2998 colon, 118%; with KM12 colon, 78.2%.
As to `COC(=O)/C=C/c1cc(OC(C)=O)c2c(c1)[C@@H](C(=O)OC)[C@H](c1ccc(OC(C)=O)c(OC(C)=O)c1)O2`, the growth in the assay on SR leukemia was 10.8%; with RPMI-8226 leukemia, 3.3% (active); in the assay on OVCAR-8 ovarian it was 11%; with OVCAR-4 ovarian, 30.4%; with SK-OV-3 ovarian, 36.4%; with IGROV1 ovarian, 12.2%. Also, the growth is -21.9% (active) in the assay on OVCAR-3 ovarian; 7.01% (active) in the assay with HS 578T breast; -5.91% (active) with NCI/ADR-RES ovarian; 74.7% with T-47D breast; 13.5% in the assay on BT-549 breast; -64.8% (active) with MDA-MB-435 melanoma. Moreover, the growth in the assay on MCF7 breast is 15.6%; with HCT-116 colon, 6.38% (active); with HCC-2998 colon, 22.2%; in the assay with KM12 colon, 5.97% (active).
Consider `Oc1ccc(-c2cnc(-c3ccccc3)[nH]2)c(O)c1`, for which the growth in the assay with SR leukemia was 40.2%; in the assay on RPMI-8226 leukemia, 38.7%; in the assay with OVCAR-8 ovarian it was 119%; in the assay on SK-OV-3 ovarian, 113%; in the assay on IGROV1 ovarian it was 94.3%; with OVCAR-3 ovarian, 107%. For the same compound, the growth in the assay with HS 578T breast was 97.7%; with NCI/ADR-RES ovarian it was 113%; in the assay with T-47D breast, 107%; with MDA-MB-435 melanoma it was 110%; with SW-620 colon, 109%; in the assay on MCF7 breast, 83.3%. In addition, the growth is 78.6% with HCT-116 colon, 117% in the assay on HCC-2998 colon and 102% in the assay with KM12 colon.
As for `CN(C)CCOc1nc2c3cccnc3cc(-c3cccc(Cl)c3)c2c2ncccc12`, the growth is 0.455% (active) in the assay on SR leukemia; 14.7% in the assay on OVCAR-8 ovarian; 45.5% with OVCAR-5 ovarian; 20.6% in the assay on OVCAR-4 ovarian; 45% in the assay on SK-OV-3 ovarian; 30.9% in the assay on IGROV1 ovarian. The growth with OVCAR-3 ovarian is 17.8%; with HS 578T breast, 43.1%; in the assay on NCI/ADR-RES ovarian, 18.7%; with BT-549 breast, 57.9%; in the assay with MDA-MB-435 melanoma, -59.6% (active); in the assay on SW-620 colon, -44.3% (active). In addition, the growth was -50% (active) in the assay on MCF7 breast, -81.3% (active) in the assay on HCT-116 colon, -79.2% (active) in the assay with HCC-2998 colon and 14.2% in the assay on KM12 colon.
Turning to `O=C(Nc1ccc(Oc2ccc(Nc3nc4ccccc4s3)cc2)cc1)Nc1ccc(Cl)c(C(F)(F)F)c1`, the growth with SR leukemia is 0.688% (active); with OVCAR-8 ovarian it was 6.28% (active); in the assay on OVCAR-5 ovarian, 23.6%; with OVCAR-4 ovarian, 17.7%; in the assay on SK-OV-3 ovarian it was 12.1%; with IGROV1 ovarian, 17%. In addition, the growth in the assay on OVCAR-3 ovarian was -3.18% (active); with HS 578T breast it was 7.39% (active); in the assay on NCI/ADR-RES ovarian, 5% (active); with T-47D breast it was 3.71% (active); in the assay on BT-549 breast, -1.46% (active); in the assay with MDA-MB-435 melanoma, 0.432% (active). The growth in the assay with SW-620 colon is 8.67% (active); with MCF7 breast it was 4.73% (active); with HCT-116 colon, 0.0223% (active); with HCC-2998 colon, 2.48% (active); in the assay on KM12 colon, 0.448% (active).
Regarding `C=CCn1c(C)nc2cc(Nc3nc(N4CCOCC4)nc4nc[nH]c34)ccc21`, the growth is 85.6% with SR leukemia; 71.9% with RPMI-8226 leukemia; 87.3% in the assay with OVCAR-8 ovarian; 88.4% in the assay with OVCAR-4 ovarian; 82.6% with SK-OV-3 ovarian; 72.9% with IGROV1 ovarian. Moreover, the growth in the assay with OVCAR-3 ovarian is 97.7%; in the assay on HS 578T breast, 57.3%; in the assay with NCI/ADR-RES ovarian, 108%; with T-47D breast, 75.4%; in the assay with BT-549 breast it was 90.3%; in the assay with MDA-MB-435 melanoma it was 100%. Besides, the growth in the assay on SW-620 colon was 93.1%; with MCF7 breast it was 86.5%; in the assay on HCC-2998 colon, 100%; in the assay on KM12 colon, 101%.
With `O=C1OC(c2ccc(-c3ccccc3)cc2)=C/C1=C/c1c(Cl)cccc1Cl`, the growth with SR leukemia is 69.6%; with RPMI-8226 leukemia it was 84.1%; in the assay on OVCAR-8 ovarian it was 105%; in the assay on OVCAR-4 ovarian it was 89.8%; in the assay on SK-OV-3 ovarian, 96.7%; with IGROV1 ovarian, 95.4%. For the same compound, the growth in the assay with OVCAR-3 ovarian is 97.1%; with HS 578T breast, 85.6%; in the assay with NCI/ADR-RES ovarian, 99.3%; in the assay on T-47D breast, 91.3%; with MDA-MB-435 melanoma, 104%; in the assay on SW-620 colon it was 95.9%. For the same compound, the growth with MCF7 breast is 76%; in the assay on HCT-116 colon, 63%; with HCC-2998 colon it was 102%; with KM12 colon it was 94.1%.
